An excerpt weighted towards active compounds, which were near 10% of everything screened.
PNC inhibitor: inhibitors of perinucleolar compartment assembly; 140,000 compounds, 3.1% hits; PC3M PTB-GFP, PNC prevalence imaging, 16 h; hits give low values; activity change (PNC), negative = inhibition, % at 10 µM;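 active means readout at or below -70, meaning at least 70% loss of cells showing the perinucleolar compartment, a nuclear body marking cancer cells; inconclusive means readout between -30 and a set limit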
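Compounds are pinned in duplicate onto adhered PC3M cells stably expressing GFP-tagged PTB and incubated 16 h at 37 C. Cells are then fixed, nuclei stained with Hoechst, and PNC-positive cells counted.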
Lamin A splicing: modulators of lamin A splicing | HeLa LMNA splicing GFP/RFP minigene ratio, 48 h | AID 1487 | Potency, µM (doses to about 46.1 µM), most hits filed as inhibitors | 200,000 compounds, 0.01% hits; active means well fitted inhibition curve with a large enough effect in the signal ratio, with a control signal flat, not every such curve was filed as active; inconclusive means small, poorly fitted or top-dose-only effect, or effect the other way, or a change in a side signal; the % refers to the signal ratio
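S3 HeLa cells stably expressing lamin A-EGFP splicing minigene plus DsRed2, 600 cells/well, 48 h compound exposure at 37C. Laser-scanning cytometry; analysed as GFP (500-530 nm)/RFP (575-640 nm) total intensity ratio; 0.5% DMSO vehicle.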
HPGD inh: HPGD (human) dehydrogenase inhibition. Potency, µM, most hits filed as inhibitors. purified HPGD, NADH fluorescence kinetic, PGE2 substrate. AID 894. 150,000 compounds, 4.3% hits
Target sequence (P15428 whole entry, looked up): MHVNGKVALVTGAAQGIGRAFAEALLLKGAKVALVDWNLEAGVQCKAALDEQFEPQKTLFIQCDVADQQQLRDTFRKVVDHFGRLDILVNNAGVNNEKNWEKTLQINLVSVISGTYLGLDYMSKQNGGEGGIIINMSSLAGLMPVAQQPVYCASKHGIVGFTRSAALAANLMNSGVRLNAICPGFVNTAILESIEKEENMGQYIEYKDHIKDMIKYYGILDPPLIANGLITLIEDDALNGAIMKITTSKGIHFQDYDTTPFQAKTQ
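20 nM HPGD preincubated 15 min at room temperature with compound in 50 mM Tris-HCl pH 8, 0.01% Tween 20. Started with 1 mM NAD+ and 30 uM prostaglandin E2; NADH fluorescence (360/450 nm) read 5 times over 30-s intervals, last minus first.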
ALDH1A1 inh: inhibitors of human aldehyde dehydrogenase 1A1. 220,000 compounds, 7.3% hits. AID 1030. Potency, µM (titrated, usually from 75.3 µM), most hits filed as inhibitors. P00352. Purified ALDH1A1, NADH fluorescence, propionaldehyde substrate
Target sequence (P00352 whole entry, looked up): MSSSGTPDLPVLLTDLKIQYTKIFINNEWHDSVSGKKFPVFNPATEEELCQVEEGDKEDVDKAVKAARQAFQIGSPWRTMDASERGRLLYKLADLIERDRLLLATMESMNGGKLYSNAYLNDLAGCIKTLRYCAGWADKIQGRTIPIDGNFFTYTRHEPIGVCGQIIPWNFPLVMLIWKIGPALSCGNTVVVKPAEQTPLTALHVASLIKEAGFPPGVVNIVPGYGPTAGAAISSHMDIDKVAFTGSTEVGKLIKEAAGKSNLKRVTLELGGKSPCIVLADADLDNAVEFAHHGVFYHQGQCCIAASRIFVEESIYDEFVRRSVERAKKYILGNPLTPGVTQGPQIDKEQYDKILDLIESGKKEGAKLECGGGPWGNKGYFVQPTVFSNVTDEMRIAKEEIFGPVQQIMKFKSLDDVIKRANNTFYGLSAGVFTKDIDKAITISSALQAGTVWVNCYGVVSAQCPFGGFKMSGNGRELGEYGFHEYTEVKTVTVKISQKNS
KinaseGlo FLuc: Kinase-Glo luciferase inhibition (counter-screen) | 200,000 compounds, 0.28% hits | AID 1379 | Potency, µM (titrated, usually from 38.3 µM), most hits filed as inhibitors | Q27757 | Kinase-Glo luciferase, ATP luminescence, 8 min; active means well fitted inhibition curve with a large enough effect; inconclusive means small, poorly fitted or top-dose-only effect; further: nearly all actives have a fitted effect of over 60% in size
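Recombinant Kinase-Glo luciferase, 10 uM ATP (linear range), luciferin; imidazole pH 7.2 / KCl / MgCl2 / Tween / BSA buffer; 8 min RT; luminescence.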
A number is an active result; 0 = inactive; ? = inconclusive; - = no result shown; [ ] = remark or other dose. Unless noted, the call rests on the fitted dose curve; in most records, active means well fitted inhibition curve with a large enough effect (not every such curve was filed as active); inconclusive means small, poorly fitted or top-dose-only effect, or another doubt; inactive means no such curve, though single readings can be large or run the other way.

SMILES | PNC inhibitor | Lamin A splicing | HPGD inh | ALDH1A1 inh | KinaseGlo FLuc
COC(=O)CCCC(=O)Nc1ccc(Br)cc1 | 0 | 0 | 0 | 0 | 0
CCOC(=O)C1CCCN(S(=O)(=O)c2ccc(C)cc2)C1 (centres undefined) | 0 | 0 | 0 | 8.91µM | 0
COc1cccc(CNC(=O)c2c(C)oc3ncnc(N4CCOCC4)c23)c1 | - | 0 | - | - | -
COc1cccc(OCC(=O)Nc2ccccc2-c2ccccc2)c1 | - | - | - | 20µM | 0
COc1ccc(OC)c(NC(=O)c2c(NCc3ccc(N(C)C)cc3)sc3c2CCCC3)c1 | - | 0 | - | - | -
C=CCC(Nc1ccc(OC)cc1)(C(=O)OCC)c1ccccc1 (centres undefined) | - | - | 0 | 0 | 0
Nc1[nH]c(=O)nc2c1ncn2[C@H]1O[C@@H](CO)[C@@H](O)[C@@H]1O | - | - | 0 | 0[13.5 µM] | 0[7.66 µM]
COc1ccc(S(=O)(=O)N2CCOCC2)cc1NC(=O)COC(=O)c1ccc(C)s1 | - | - | - | ? | 0
Cc1cccc(-c2nc(SCC(=O)N3CCc4ccccc43)c3c(=O)n(C)c(=O)n(C)c3n2)c1 | - | 0 | - | - | -
O=C(Nc1ccc2cn[nH]c2c1)c1ccccc1F | ? | 0 | ? | 0 | 0
COc1ccc(-c2nc3c(c4c2C[C@H](c2ccccc2)OC4)CN(C(=O)c2cc(I)ccc2F)CC3)c(C)c1 | - | ? | 0 | 1.1µM | 0[7.66 µM]
O=C(Nc1sc2c(c1C(=O)O)CCC2)c1ccccc1 | 0 | ? | 17.8µM | 0 | 0
COc1cccc(CNC(=O)C(C)n2c(=O)cc(-c3ccccc3)c3c(C)nn(C)c32)c1 (centres undefined) | - | 0 | - | - | -
O=C(/C=C/c1ccccc1)N1CCC(c2ccccc2)C1 (centres undefined) | 0 | 0 | ? | 0 | 0
O=C(Nc1ccc(N2CCCC2)c(Cl)c1)c1ccccc1[N+](=O)[O-] | 0 | 0 | 0 | ? | 0
CCOc1ccc(C(=O)N2CCCC2)cc1OC | 0 | 0 | 28µM | 0 | 0
CCOCCCn1c(=S)[nH]c2cc(C(=O)NCC(OC)OC)ccc2c1=O | - | - | - | 8.9µM | 0
COc1ccc(S(=O)(=O)N2CCSC2c2ccccc2)cc1 (centres undefined) | 0 | ? | 0 | 25µM | 0
CCOc1ccc(/C=C(\C#N)C(=O)NCC2CCCO2)cc1OCC (centres undefined) | 0 | 0 | 0 | 28µM | 0
CCOC(=O)c1nn(-c2ccccc2C)c(=O)c2c(N)scc12 | - | 0[9.22 µM] | - | 9.46µM | 0
Cn1cc(CNC(=O)C23CC4CC(CC(C4)C2)C3)cn1 | 0 | 0 | 0 | 5.01µM | 0
Cc1ccc(C(=O)O[C@H](C(=O)O)[C@@H](OC(=O)c2ccc(C)cc2)C(=O)O)cc1 (tested in a mixture with another compound) | - | 0 | 0 | 0 | 0
CCCCCCCCCCCCCCCCOCC(COP(=O)([O-])OCC[N+](C)(C)C)OC (centres undefined) | - | - | 0 | 0 | 0
Cc1nnc(SCC(=O)Nc2cccc(S(=O)(=O)N(C)c3ccccc3)c2)s1 | 0 | ? | 0.022µM | 0 | 0
COC(=O)[C@@]1(Cc2ccccc2)[C@H]2c3cc(C(=O)N(C)C)n(Cc4cc(F)c(F)c(F)c4)c3C[C@H]2CN1C(=O)c1ccccc1 | - | - | 0 | 0 | 0
SMILES | PNC inhibitor | Lamin A splicing | HPGD inh | ALDH1A1 inh | KinaseGlo FLuc
COc1cccc(C2=CC(c3ccccc3F)n3ncc(C(=O)Nc4ccc(F)cc4)c3N2)c1 (centres undefined) | - | 0 | - | - | -
CCn1c2ccccc2c2nnc(SCC(=O)N3CC(C)OC(C)C3)nc21 (centres undefined) | 0 | 0 | 14.1µM | 20µM | 0
CC(C)Cc1cc(C(=O)Nc2sc3c(c2C#N)CCC3)no1 | 0 | 0 | ? | 22µM | 0
Cc1ccc(CN(C(=O)c2ccc(OCC(C)C)cc2)c2ccccn2)o1 | - | 0 | - | - | -
CCN1CCN(Cc2cc(=O)oc3cc(C)cc(C)c23)CC1 | 0 | 0 | 0 | 0 | 0
CC(=O)Nc1ccc(NC(=O)c2ccccc2Sc2ccc([N+](=O)[O-])cc2Cl)cc1 | -80 | ? | 0 | ? | 0
COc1cccc(CNC(=O)c2sc3nc4n(c(=O)c3c2C)CCC4)c1 | - | 0 | - | - | -
O=C(/C=C/c1ccco1)NCC1(c2ccccc2)CCCC1 | -109 | 0 | 0 | ? | 0
CCCOc1ccc(Br)cc1/C=N/O | 0 | 0 | 10µM | 0 | 0
O=C(COC(=O)Cc1ccsc1)Nc1ccc(S(=O)(=O)N2CCOCC2)cc1 | ? | 0 | - | 0 | -
CCc1ccccc1NC(=O)CN1C(=O)CCc2cc(S(=O)(=O)N3CCCCC3)ccc21 | - | 0 | - | - | -
CCOc1cc(CNC(=O)c2ccc3c(c2)nc2n3CCCCC2)ccc1OC | - | 0 | - | - | -
COc1ccc(S(=O)(=O)Nc2cc(Cl)ccc2OC)cc1 | ? | ? | 0 | 0 | 0
O=C(NP(=O)(N1CCCC1)N1CCCC1)C1=C(N2CCOCC2)/C(=C/c2cccc([N+](=O)[O-])c2)CC1 | - | 0 | - | 10µM | 0
COCC(=O)N1CCc2nc(-c3ccccc3)c3c(c2C1)CO[C@@H](C)C3 | - | 0[9.22 µM] | 0 | 0[13.5 µM] | 0[7.66 µM]
CC(=O)c1cc(CC=C(C)C)c(O)cc1O | 0 | 0 | 13µM | 0 | 0
COc1cccc2c1Oc1ncccc1N(C(=O)Nc1ccc(F)c(Cl)c1)C2 | - | 0 | - | - | -
CCc1ccc(S(=O)(=O)c2cn(Cc3ccccc3)c3cc(N4CCCC4)c(F)cc3c2=O)cc1 | - | 0 | - | - | -
COC(=O)c1ccc(N2C(=O)CC(NCc3ccccc3)C2=O)cc1 (centres undefined) | 0 | 0 | 0 | ? | 0
OB(O)c1ccc(B(O)O)cc1 | - | - | 0 | 0 | 0
CCC(=O)c1ccc(OCC(O)Cn2c(C)nc3ccccc32)cc1 (centres undefined) | -121 | ? | 0 | 0 | 0
CCN(CC)c1ccc(/C=N/N2CCN(Cc3ccccc3)CC2)cc1 | - | 0 | - | 7.9µM | 0
CC(C)NC(=O)N1CCCC2(CCN(C(=O)c3ccncc3)CC2)C1 | - | - | 0 | 0 | 0
CSCCC=O | - | - | 0 | 0 | -
COC(=O)c1ccccc1NC(=S)NC(NC(=O)c1ccccc1[N+](=O)[O-])C(Cl)(Cl)Cl (centres undefined) | 0 | 0 | 0 | ? | 0
SMILES | PNC inhibitor | Lamin A splicing | HPGD inh | ALDH1A1 inh | KinaseGlo FLuc
O=C(/C=C/c1ccco1)NCCc1ccccc1 | - | - | - | 22µM | 0
CC(Oc1ccccc1)C(=O)Nc1nc2ccc(S(N)(=O)=O)cc2s1 (centres undefined) | - | 0 | - | - | -
CC(=O)N=C(N)Sc1nc2ccccc2[nH]1 | -100 | 0 | 0 | 0 | 0
O=C(CN(c1ccccc1)S(=O)(=O)c1ccccc1)NCCSCc1ccco1 | 0 | 0 | 0 | 10µM | 0
COc1cccc(OCc2nnc(SCC(=O)N3c4ccccc4Sc4ccc(Cl)cc43)o2)c1 | 0 | ? | 0 | 10µM | 0
CCC1CCC2(CC1)NNC(=S)NN2 | 0 | 0 | 10µM | 7.5µM | 0
CCc1[nH]c(=S)c(C#N)c2c1CCCC2 | 0 | 0 | 20µM | ? | 0
O=C(CSc1ncccn1)N1CCN(Cc2ccccc2)CC1 | ? | 0 | 0 | 28.2µM | 0
O=C(NCc1ccco1)C(=O)NCC1OCCCN1S(=O)(=O)c1ccc(Cl)cc1 (centres undefined) | - | ? | - | ? | 0

High-throughput results deposited in PubChem BioAssay by National Center for Advancing Translational Sciences (NCATS).
